The values that follow come from PubChem BioAssay (NCATS).

Records with an inconclusive call do not appear. A call without a number means that no potency is given here. Activity calls are given as the source filed them. The call rests on the fitted dose curve; in most records, active means well fitted inhibition curve with a large enough effect; inconclusive means small, poorly fitted or top-dose-only effect; inactive means flat fitted curve, though single readings scatter.

The assay deals with Phospholipid hydroperoxide glutathione peroxidase GPX4 (Homo sapiens) (UniProt P36969). Nature of the assay: Primary qHTS Assay for Inhibitors of Recombinant Selenoprotein Glutathione Peroxidase 4 (GPX4) (AID 1845192). Further: nearly all actives have a fitted effect of over 65% in size. The following applies: recombinant GPX4, GR-coupled NADPH fluorescence, 15 min; series mostly up to 50 µM. The gist of the method: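 GR-coupled readout: 100 nM GR, 1 mM GSH, 0.5 mM NADPH; NADPH fluorescence (ex 340/em 450 nm) read at t=0 and after 15 min RT. GPX4 200 nM, preincubated 30 min with compound; substrate 0.5 mM CHP.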
Phospholipid hydroperoxide glutathione peroxidase GPX4 (Homo sapiens), sequence (P36969 whole entry, looked up): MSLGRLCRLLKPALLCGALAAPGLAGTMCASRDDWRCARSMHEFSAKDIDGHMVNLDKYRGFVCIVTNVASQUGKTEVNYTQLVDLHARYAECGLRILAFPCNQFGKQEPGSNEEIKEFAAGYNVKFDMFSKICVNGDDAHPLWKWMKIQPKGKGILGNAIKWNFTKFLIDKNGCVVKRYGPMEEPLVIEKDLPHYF
For orientation: qHTS replaces the single test concentration by a dilution series.
Take `CNCC(O)c1ccc(O)c(O)c1` (stereo not given): the Potency entry is “inactive”.
With `O=C1NC(=O)[C@@]2(CCOc3ccc(F)cc32)N1`, the Potency entry is “inactive”.
For the molecule `C[C@H]1O[C@@H](n2cc(F)c(=O)[nH]c2=O)[C@H](O)[C@@H]1O`, the Potency entry is “inactive”.
As to `Nc1cc(=O)[nH]c(N)n1`, the Potency result is “inactive”.
Take `N=c1c[n+](N2CCOCC2)[n-]o1`: the Potency entry is “inactive”.
Under `C=Cc1c(C)c2cc3[nH]c(cc4nc(cc5nc(cc1[nH]2)C(C)=C5CCC(=O)O)C(CCC(=O)O)=C4C)c(C)c3C=C` stands “inactive”; under `O=C1N=C(O)CN1/N=C/c1ccc(-c2ccc([N+](=O)[O-])cc2)o1`, “inactive”; under `CCN(CC)CCOC(=O)C1(C2CCCCC2)CCCCC1`, “inactive”.
As for `CC(C)C(=O)c1c(C(C)C)nn2ccccc12`, the Potency entry is “inactive”.
With `CNCCCC1c2ccccc2C=Cc2ccccc21`, the Potency entry is “inactive”.
On to `O=C1O[C@H]([C@@H](O)CO)C(O)=C1O`, for which the Potency result was “inactive”.
In the case of `CC12CCC(CC1)C(C)(C)O2`, the Potency entry is “inactive”.
Consider `C[C@]12C[C@H](O)[C@H]3[C@@H](CCC4=CC(=O)CC[C@@]43C)[C@@H]1CC[C@@H]2C(=O)CO`, for which the Potency result is “inactive”.
Regarding `CSc1ccc2c(c1)C(N1CCN(C)CC1)Cc1ccccc1S2` (stereo not given), the Potency result was “inactive”.
For `C[C@](N)(Cc1ccc(O)cc1)C(=O)O`, the Potency entry was “inactive”.
